The target of one assay is Furin (Homo sapiens) (UniProt P09958). The assay is described as follows: Furin counterscreen qHTS for Zika virus inhibitors (AID 1347149).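 Note: purified recombinant full-length human furin enzyme at 5 nM; fluorescence gain from furin cutting a BOC-RVRR-AMC peptide substrate over 15 min; top concentration of the series differs between compounds; plate controls were no-inhibitor control for no effect and no-enzyme control for full effect; nearly all actives have a fitted effect of over 70% in size.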 In a few lines: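 Fluorogenic cleavage of BOC-RVRR-AMC (2 microM final, Km ~15 µM) was monitored (ex 340, em 450 nm) at 37C after 15 min RT preincubation of 5 nM furin with compounds in HEPES pH 7.0 buffer with CaCl2 and Triton X-100. Percent inhibition was fitted to a 4-parameter Hill curve.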
(In general: A counterscreen serves to expose hits that act by an unwanted route or on another target.)

For assay [1], the system named is Zika virus NS2B-NS3 protease (unlinked). The assay is described as follows: Optimization of GU AMC qHTS for Zika virus inhibitors: Unlinked NS2B-NS3 protease assay (AID 1347151).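 Note: 0% = no-inhibitor control and -100% = no-enzyme control; nearly all actives have a fitted effect of over 80% in size.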 In a few lines: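 In this qHTS, compounds acted on 25 nM unlinked Zika NS2B–NS3 in pH 8.0 Tris/Tween buffer. Cleavage of an AMC peptide ran 15 min at room temperature, to about 20% conversion.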
In general terms: qHTS replaces the single test concentration by a dilution series.

Assay [2] relates to Zika virus NS2B-NS3 protease. The assay is described as follows: Primary screen GU AMC qHTS for Zika virus inhibitors (AID 1347154).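 Note: 0% = no-inhibitor control and -100% = no-enzyme control; nearly all actives have a fitted effect of over 70% in size.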 In a few lines:
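Unlinked Zika NS2B hydrophilic domain–NS3 protease complex at 25 nM in 10 mM Tris-HCl pH 8.0, 0.01% Tween 20, with an AMC peptide substrate. Fluorescence change (340/450 nm) over 15 min at room temperature, normalized to controls, fitted to 4-parameter Hill.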

Assay [3] in a line: Vero cells viability qHTS for Zika virus inhibitors (AID 1347167). Note: % is set by controls: 0 for no effect and ±100 for the full control effect. In a few lines: (§1)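 Cells seeded at 2.5 x 10^5 cells/mL in DMEM with 4% FBS and attached overnight at 37 degrees C, then exposed to compound for 24 to 48 hours. Viability read as ATP content by CellTiter Glo luminescence.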
Assay [4] can be described thus: HepG2 cells viability qHTS for Zika virus inhibitors (AID 1347168). Note: % is set by controls: 0 for no effect and ±100 for the full control effect. The essentials: as §1
Assay [5] can be described thus: Tertiary RLuc qRT-PCR qHTS assay for Zika virus inhibitors (AID 1347169). For activity change, negative = inhibition: top concentration of the series differs between compounds; % is set by controls: 0 for no effect and ±100 for the full control effect. Note: nearly all actives have a fitted effect of over 55% in size. Note: potency is the fitted concentration of half-maximal effect. In a few lines:
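Inhibition of ZIKV-RLuc replication in Vero cells, read as Renilla luminescence 1-1.5 hrs after live-cell substrate addition, following 48-72 hrs infection at MOI 1-2 in presence of compound.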

In assay [6] the test system is Zika virus NS2B-NS3 protease (linked construct). The assay is described as follows: Confirmatory screen NINDS AMC qHTS for Zika virus inhibitors (AID 1347152).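 Note: AMC fluorescence gain from cleaved Bz-Nle-KRR-AMC substrate over 15 min; top concentration of the series differs between compounds; 0% = no-inhibitor control and -100% = no-enzyme control; nearly all actives have a fitted effect of over 70% in size.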 In a few lines: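 Concentration-response confirmation used the NINDS linked protease (NS2B hydrophilic domain joined to NS3 protease domain), 1 nM, with a 15-min compound preincubation. Substrate, Nle-KRR-AMC at 10 microM, was read by UV fluorescence before and after 15 min.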

Assay [7] deals with Zika virus NS2B-NS3 protease (unlinked complex). The assay is described as follows: Confirmatory screen GU AMC qHTS for Zika virus inhibitors (AID 1347153).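 Note: percent inhibition with 0% = no inhibitor control and 100% = no enzyme control; nearly all actives have a fitted effect of over 70% in size.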 The essentials:
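Unlinked NS2B-NS3 complex (25 nM) in 10 mM Tris-HCl pH 8.0, 0.01% Tween 20 preincubated 15 min with compound, then 10 microM Bz-Nle-KRR-AMC (Km 18.3 µM). Fluorescence change over 15 min, normalized, Hill-fitted.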

The target in assay [8] is Nucleoprotein (Lymphocytic choriomeningitis virus (strain Armstrong)) (UniProt P09992). The assay is described as follows: qHTS for Inhibitors of the Functional Ribonucleoprotein Complex (vRNP) of Lymphocytic Choriomeningitis Arenaviruses (LCMV): LCMV Primary Screen - GLuc reporter signal (AID 1347086; calls by dose curve).
For assay [9], the target named is Cytochrome P450 3A4 (Homo sapiens) (UniProt P08684). The assay is described as follows: qHTS Assay for Inhibitors and Substrates of Cytochrome P450 3A4 (AID 884). Note: % is set by controls: 0 for no effect and ±100 for the full control effect; nearly all actives have a fitted effect of over 50% in size. In a few lines:
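20 nM human CYP3A4 with 25 uM Luciferin-PPXE (at KM) in 200 mM KPO4, preincubated 10 min with compound; NADPH regeneration started a 60 min RT reaction. Luciferin detected by luminescence, normalized to 57 uM ketoconazole as full inhibition.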

The nature of assay [10]: Confirmation and Secondary Assay for Modulators of Hemoglobin Beta Chain Splicing at IVS2 705 locus (AID 930).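 Note: HeLa cells stably expressing the EGFP-705 splicing reporter; GFP fluorescence per well restored by corrected splicing of the IVS2-705 intron in EGFP; % of control where 0% means no effect.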 The essentials: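 First, HeLa EGFP-705 cells are seeded at 500/well in Optimem with 2% FCS and left overnight. Next, compound or DMSO is added for 2 days. Finally wells are laser-scanned and total peak GFP intensity scored.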
Assay [11] in a line: qHTS Assay for Lipid Storage Modulators (AID 1519; calls by dose curve; for activity change, negative = inhibition: % is set by controls: 0 for no effect and ±100 for the full control effect). The settings on record: Drosophila S3 cells, BODIPY lipid droplet/cell ratio, laser cytometry, cells loaded with oleic acid; for activity change, negative = inhibition: at 57.5 µM (top of the series). In a few lines: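 Cells seeded at 5,000 per well were treated with compounds over a concentration series and loaded with oleic acid (400 uM, as added). Lipid droplet fluorescence (488 nm excitation, 500-530 nm channel) was read by laser-scanning cytometry and normalized to 20 uM Triacsin C.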

Assay [12] can be described thus: Confirmatory screen GU Rhodamine qHTS for Zika virus inhibitors qHTS (AID 1347157). The essentials: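 Noncovalent NS2B hydrophilic domain/NS3 protease complex (25 nM final) in 10 mM Tris-HCl pH 8.0, 0.01% Tween 20, preincubated 15 min with compounds (up to 114 microM), then 1.5 microM Rhodamine110 substrate. Fluorescence change over 15 min fitted to 4-parameter Hill.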

A short description of assay [13]: Confirmatory screen NINDS Rhodamine qHTS for Zika virus inhibitors (AID 1347161). Note: potency is the fitted concentration of half-maximal effect; nearly all actives have a fitted effect of over 60% in size. The essentials: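 Purified NS2B-NS3 protease with the NS2B hydrophilic domain joined by a flexible linker (25 nM) in 10 mM Tris-HCl pH 8.0, 0.01% Tween 20, preincubated 15 min at RT with compound; Rhodamine110 peptide substrate 1.5 µM; fluorescence change over 15 min; 4-parameter Hill fit.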

Assay [14] concerns Zika virus NS2B-NS3 protease (linked). The assay is described as follows: 384 well plate NINDS AMC confirmatory qHTS for Zika virus inhibitors (AID 1347163). Note: potency is the fitted concentration of half-maximal effect; nearly all actives have a fitted effect of over 50% in size. As to conditions: Recombinant NS2B-NS3 protease, Ac-VKTGKR-AMC fluorescence. The essentials: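 Linked NS2B-NS3 protease (final 5 nM, 30 nM or 60 nM) was preincubated with compounds (final up to 1 mM) for ~15 minutes. Ac-VKTGKR-AMC substrate (final 30 microM) then reacted for 25 minutes at room temperature in the dark. Fluorescence (ex 355/em 460 nm) was normalized to no-enzyme and no-inhibitor controls.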

The test system of assay [15] is Zika virus NS2B-NS3 protease (linked construct). The assay is described as follows: 384 well plate NINDS Rhodamine confirmatory qHTS for Zika virus inhibitors (AID 1347164). Note: potency is the fitted concentration of half-maximal effect; nearly all actives have a fitted effect of over 65% in size. In a few lines:
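Cleavage of Ac-LKRR-Rhodamine 110 (10 microM final) by linked protease (final 5, 30 or 60 nM) was followed as fluorescence at 485/538 nm after 25 min, room temperature, dark. Compounds preincubated ~15 min.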

In assay [16] the target is Ubiquitin carboxyl-terminal hydrolase 1 (Homo sapiens) (UniProt O94782). Nature of the assay: Inhibitors of USP1/UAF1: Pilot qHTS (AID 504865).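 Note: rhodamine fluorescence freed from ubiquitin-rhodamine substrate followed over time; top concentration of the series differs between compounds; % is set by controls: 0 for no effect and ±100 for the full control effect; nearly all actives have a fitted effect of over 35% in size.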 The essentials:
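Enzyme-free wells gave the negative control, while test wells held 1nM USP1/UAF1 preincubated with compound for 15 min at room temperature. Ub-Rho at 150nM final started the reaction, and fluorescence at 480/540 nm was recorded kinetically.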

Where [17] appears, read: measured here: cell count channel max response.
Where [18] appears, read: measured here: lipid channel max response.

The structures appear in SMILES notation. Records with an inconclusive call do not appear. The source made the active and inactive calls. Unless noted, calls come from the whole dose curve; as a rule, active = well fitted curve in the direction sought with a large enough effect; inconclusive = small, poorly fitted or top-dose-only effect, or another doubt; inactive = no such curve, though single readings can be large; an effect the other way counts as inactive or inconclusive.

Furin (Homo sapiens), sequence (P09958 whole entry, looked up): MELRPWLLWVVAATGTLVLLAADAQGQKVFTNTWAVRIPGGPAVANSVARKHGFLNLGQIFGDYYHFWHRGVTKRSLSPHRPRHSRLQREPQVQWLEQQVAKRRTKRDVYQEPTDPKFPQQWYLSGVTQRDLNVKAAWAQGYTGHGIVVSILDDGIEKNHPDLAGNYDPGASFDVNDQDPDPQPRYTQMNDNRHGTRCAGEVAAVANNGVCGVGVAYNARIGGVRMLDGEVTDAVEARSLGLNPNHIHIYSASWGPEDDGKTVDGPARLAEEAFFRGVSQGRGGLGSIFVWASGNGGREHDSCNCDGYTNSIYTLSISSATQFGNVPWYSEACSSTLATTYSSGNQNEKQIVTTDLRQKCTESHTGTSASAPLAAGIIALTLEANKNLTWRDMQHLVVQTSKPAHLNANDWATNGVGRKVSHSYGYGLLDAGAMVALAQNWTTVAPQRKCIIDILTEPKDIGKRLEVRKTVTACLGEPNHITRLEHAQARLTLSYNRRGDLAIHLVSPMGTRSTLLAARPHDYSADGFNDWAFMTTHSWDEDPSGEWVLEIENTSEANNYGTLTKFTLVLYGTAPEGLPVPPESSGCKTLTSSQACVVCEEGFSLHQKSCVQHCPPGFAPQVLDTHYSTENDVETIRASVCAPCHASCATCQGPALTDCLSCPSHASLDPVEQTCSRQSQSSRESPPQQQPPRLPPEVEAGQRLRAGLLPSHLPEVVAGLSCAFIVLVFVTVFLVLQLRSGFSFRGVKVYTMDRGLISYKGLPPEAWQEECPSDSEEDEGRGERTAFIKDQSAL
Cytochrome P450 3A4 (Homo sapiens), sequence (P08684 whole entry, looked up): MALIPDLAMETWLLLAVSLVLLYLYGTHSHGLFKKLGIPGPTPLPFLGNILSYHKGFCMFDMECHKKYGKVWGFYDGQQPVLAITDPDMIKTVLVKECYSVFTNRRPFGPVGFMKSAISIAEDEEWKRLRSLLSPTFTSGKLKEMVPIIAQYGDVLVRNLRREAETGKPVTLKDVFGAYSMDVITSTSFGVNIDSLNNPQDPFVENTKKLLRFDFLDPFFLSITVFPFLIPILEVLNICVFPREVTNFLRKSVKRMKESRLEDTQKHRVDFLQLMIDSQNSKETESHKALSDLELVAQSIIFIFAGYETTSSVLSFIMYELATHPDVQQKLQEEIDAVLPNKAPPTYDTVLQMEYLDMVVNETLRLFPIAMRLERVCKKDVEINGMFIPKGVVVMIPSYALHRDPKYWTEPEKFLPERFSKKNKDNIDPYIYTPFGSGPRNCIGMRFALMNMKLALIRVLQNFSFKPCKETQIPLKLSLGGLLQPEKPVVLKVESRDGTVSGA
Nucleoprotein (Lymphocytic choriomeningitis virus (strain Armstrong)), sequence (P09992 whole entry, looked up): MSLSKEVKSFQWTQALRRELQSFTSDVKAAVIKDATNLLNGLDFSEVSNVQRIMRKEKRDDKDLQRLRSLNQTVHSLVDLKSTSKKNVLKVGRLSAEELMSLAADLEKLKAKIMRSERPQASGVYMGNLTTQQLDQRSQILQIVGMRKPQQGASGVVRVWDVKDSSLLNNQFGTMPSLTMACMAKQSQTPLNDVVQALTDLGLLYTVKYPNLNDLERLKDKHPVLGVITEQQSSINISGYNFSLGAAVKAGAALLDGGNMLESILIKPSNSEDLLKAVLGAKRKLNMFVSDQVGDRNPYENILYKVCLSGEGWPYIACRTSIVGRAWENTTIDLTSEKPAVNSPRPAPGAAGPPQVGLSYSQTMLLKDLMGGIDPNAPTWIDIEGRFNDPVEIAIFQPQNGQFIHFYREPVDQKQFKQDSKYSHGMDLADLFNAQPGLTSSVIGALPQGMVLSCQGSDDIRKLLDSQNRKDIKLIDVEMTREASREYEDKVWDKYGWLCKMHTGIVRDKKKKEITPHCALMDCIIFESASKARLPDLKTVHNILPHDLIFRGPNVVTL
Ubiquitin carboxyl-terminal hydrolase 1 (Homo sapiens), sequence (O94782 whole entry, looked up): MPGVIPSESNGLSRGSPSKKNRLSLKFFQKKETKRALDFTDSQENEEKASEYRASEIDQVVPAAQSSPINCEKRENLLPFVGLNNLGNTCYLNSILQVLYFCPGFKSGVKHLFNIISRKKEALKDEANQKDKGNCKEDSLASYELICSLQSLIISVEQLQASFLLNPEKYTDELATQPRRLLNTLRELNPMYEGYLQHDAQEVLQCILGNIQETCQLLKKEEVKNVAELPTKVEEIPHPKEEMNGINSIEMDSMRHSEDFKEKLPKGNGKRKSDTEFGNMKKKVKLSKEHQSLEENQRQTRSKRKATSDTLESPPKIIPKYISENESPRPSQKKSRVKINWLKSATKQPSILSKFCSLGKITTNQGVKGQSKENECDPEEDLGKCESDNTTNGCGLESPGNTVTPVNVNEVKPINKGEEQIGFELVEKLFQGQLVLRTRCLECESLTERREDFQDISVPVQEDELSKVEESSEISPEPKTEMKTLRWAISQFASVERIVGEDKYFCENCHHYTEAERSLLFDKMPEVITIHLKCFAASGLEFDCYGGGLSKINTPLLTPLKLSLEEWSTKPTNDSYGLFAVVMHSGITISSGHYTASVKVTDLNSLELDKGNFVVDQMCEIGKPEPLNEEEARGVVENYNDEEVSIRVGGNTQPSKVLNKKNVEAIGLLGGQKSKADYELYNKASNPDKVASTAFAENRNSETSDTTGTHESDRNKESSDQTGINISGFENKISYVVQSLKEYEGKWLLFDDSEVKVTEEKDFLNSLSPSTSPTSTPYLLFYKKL

Consider `C[C@H]1O[C@@H](O[C@H]2[C@@H](O)C[C@H](O[C@H]3[C@@H](O)C[C@H](O[C@H]4CC[C@]5(C)C6CC[C@]7(C)[C@@H](C8=CC(=O)OC8)CC[C@]7(O)C6CC[C@@H]5C4)O[C@@H]3C)O[C@@H]2C)C[C@H](O)[C@@H]1O` (stereo partly drawn), for which the Potency entry (in the assay with Furin (Homo sapiens); in assay [2]; in assay [3]; in assay [4]) was “inactive” each time. Besides, the result in assay [1] was inactive. For the same compound, the Potency in [5] was 0.147 µM (active).

As for `N#Cc1c(Oc2cccc(OS(=O)(=O)CCCC(F)(F)F)c2)cccc1C(F)(F)F`, in [2], the Potency result is “inactive”.

Consider `CN(CCc1ccc(Cl)c(Cl)c1)[C@@H]1CCCC[C@@H]1N1CCCC1`, for which the Potency result in assay [2] was “inactive”.

`COc1cc2c(cc1OCC1CCCC1)N([S+](=O)([O-])c1ccc(Oc3ccccc3)cc1)CC21CCN(CC(=O)O)CC1`: the Potency result (with Furin (Homo sapiens); in assay [6]; in assay [7]) was “inactive” in each case.

In the case of `CC(=O)O[C@H]1[C@H]2O[C@]23[C@@H]2CC[C@]4(O)C[C@@H](O)CC[C@]4(C)C2CC[C@]3(C)[C@H]1c1ccc(=O)oc1` (stereo partly drawn), the Potency in [8] was 0.316 µM (active).

Regarding `O=c1c(O)c(-c2ccc(O)c(O)c2)oc2c(O)c(O)cc(O)c12`, the Potency entry (in [9]; in the assay with Furin (Homo sapiens)) was “inactive” each time. In addition, the outcome in assay [10] was inactive. Besides, the activity change, negative = inhibition is 10.8% (inactive) in assay [11] and 35.9% [at 5.25 µM] (inactive) in assay [5]. Moreover, the max response in assay [11] (setting [17]) was -1.92%; in assay [11] (setting [18]) it was 12.9%. Further, the Potency in [12] is 22.4 µM (active); in assay [13] it was 11.2 µM (active); in [14], 158 µM (active); in [15], 100 µM (active).

Turning to `COC1C(O)C(C)O[C@@H](OC2CC[C@@]3(C)C4CC[C@]5(C)C(C6=CC(=O)OC6)CC[C@@]5(O)C4CC[C@@H]3C2)C1O` (stereo partly drawn), the Potency entry (in assay [9]; in assay [16]; with Furin (Homo sapiens); in [3]) was “inactive” each time. Further, the activity change, negative = inhibition in [11] is 8.72% (inactive). Also, the max response amounted to 8.32% in [11] (setting [17]) and 14.8% in assay [11] (setting [18]). For the same compound, the compound was classed as inactive in [1]. Also, in assay [5], the Potency is 0.0658 µM (active).

Turning to `c1ccc2sc(C3(NCC4CC4)CCCCC3)cc2c1`, the Potency result in assay [2] is “inactive”.

For the origin of these results see PubChem BioAssay (NCATS).
